These results are taken from PubChem BioAssay (NCATS).

Records with an inconclusive call do not appear. A call without a number means that no potency is given here. Activity calls are given as the source filed them. Calls follow the shape of the dose curve; as a rule, active = well fitted inhibition curve with a large enough effect; inconclusive = small, poorly fitted or top-dose-only effect; inactive = flat fitted curve, though single readings scatter.

For this assay, the target named is Calcium and integrin-binding protein 1 (Homo sapiens) (UniProt Q99828). Put plainly: Primary qHTS for Identification of Calcium Integrin Binding Protein 1 (CIB1) Competitor (AID 1508620). Also: top concentration of the series differs between compounds. Particulars: CIB1-GST / FITC-alphaIIb peptide fluorescence polarization; series mostly up to 114 µM. The method in brief: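 Fluorescence polarization competition: GST-tagged CIB1 (1 uM final) preincubated with compound 15 min at room temperature, then FITC-labelled alphaIIb peptide (100 nM final) added. After 15 min at room temperature, polarization read at Ex 480/Em 540.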
Chain of Calcium and integrin-binding protein 1 (Homo sapiens) (Q99828 whole entry, looked up): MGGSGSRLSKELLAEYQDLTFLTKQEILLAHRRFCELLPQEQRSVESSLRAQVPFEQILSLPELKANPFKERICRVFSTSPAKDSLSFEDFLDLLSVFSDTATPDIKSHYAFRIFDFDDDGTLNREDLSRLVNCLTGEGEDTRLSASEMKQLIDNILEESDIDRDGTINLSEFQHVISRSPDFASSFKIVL
Background: Quantitative high-throughput screening tests each substance at several concentrations.
For `Oc1cccc2[nH]ccc12`, the Potency entry is “inactive”. For `CC(=O)Nc1ccc(S(=O)(=O)Nc2cc(C)on2)cc1`, the Potency result is “inactive”. Turning to `CCOC(=O)OCC/C(SC(=O)OCC)=C(\C)N(C=O)Cc1cnc(C)nc1N`, the Potency entry is “inactive”. The value for `CCC(=O)O[C@]1(C(=O)COC)[C@@H](C)C[C@H]2[C@@H]3CCC4=CC(=O)C=C[C@]4(C)C3(F)[C@@H](O)C[C@@]21C` (some centres undefined) was “inactive”. The value for `CCCCCCCCCCCCCCCC[N+](C)(C)Cc1ccccc1` was “inactive”.

`OCCOCCN1CCN(C(c2ccccc2)c2ccc(Cl)cc2)CC1` (centres undefined): the Potency result is “inactive”. `CCOC(=O)O[C@]1(C(=O)OCCl)CC[C@H]2[C@@H]3CCC4=CC(=O)C=C[C@]4(C)[C@H]3[C@@H](O)C[C@@]21C`: the Potency entry was “inactive”. With `CN(C(=O)C(Cl)Cl)c1ccc(OC(=O)c2ccco2)cc1`, the Potency entry was “inactive”. Turning to `Cc1oc(-c2ccccc2)nc1CCC(=O)c1ccc(CC2SC(=O)NC2=O)cc1` (centres undefined), the Potency entry is “inactive”. As to `CCCCCOc1ccc(C2SC(=O)NC2=O)cc1OCC` (centres undefined), the Potency result is “inactive”.

Take `COc1ccc(OC(=O)N(CC(=O)O)Cc2ccc(OCCc3nc(-c4ccccc4)oc3C)cc2)cc1`: the Potency result is “inactive”.

Turning to `C#CC(C)(CC)OC(=O)c1ccccc1C(=O)O` (centres undefined), the Potency result was “inactive”. On to `Cc1cc(O)c2c(O)c3c(O)cccc3cc2c1`, for which the Potency result was “inactive”. The same measure for `COC(=O)[C@H]1[C@H]2C[C@@H]3c4[nH]c5cc(OC)ccc5c4CCN3C[C@H]2C[C@@H](OC(=O)/C=C/c2ccc(O)c(OC)c2)[C@@H]1OC`: “inactive”; for `CCc1cccc2c(CCO)c[nH]c12`: “inactive”; for `COc1ccc2cc(C=O)ccc2c1`: “inactive”. The value for `CN1CCN(N)CC1` was “inactive”; that for `CC(COc1ccccc1)NN` (centres undefined) was “inactive”; that for `Cc1ccc(CCn2c3c(c4cc(Cl)ccc42)CN(C)CC3)cn1` was “inactive”. Take `C1N2CN3CN1CN(C2)C3`: the Potency result is “inactive”. The value for `O=C(O)[C@@H](O)[C@H](O)[C@H](O)[C@@H](O)C(=O)O` was “inactive”; that for `C[C@@H](O[C@H]1OCCN(Cc2n[nH]c(=O)[nH]2)[C@H]1c1ccc(F)cc1)c1cc(C(F)(F)F)cc(C(F)(F)F)c1` was “inactive”. The value for `COc1ccccc1OCC1CNC(=O)O1` (centres undefined) was “inactive”.

`OCc1c[nH]c2ccccc12`: the Potency entry was “inactive”. For `CC(=O)N(CC(=O)N(C)C)c1ccccc1`, the Potency result was “inactive”. The same measure for `CCCCCCn1c(=O)c2c(ncn2C)n(C)c1=O`: “inactive”; for `O=C(CCOCCOCCOCCOCCC(=O)Nc1c(I)cc(I)c(C(=O)O)c1I)Nc1c(I)cc(I)c(C(=O)O)c1I`: “inactive”. The same measure for `CCN(CC)CC(=O)Nc1c(C)cccc1C(=O)OC`: “inactive”; for `Oc1ccc(CCNCCCCCCNCCc2ccccc2)cc1O`: “inactive”. As for `O=C(OCCN1CCOCC1)c1cccnc1Nc1cccc(C(F)(F)F)c1`, the Potency entry is “inactive”. On to `O=C(O)Cc1ccc(OCCNC[C@H](O)c2ccccc2)cc1`, for which the Potency entry is “inactive”. As for `CN1C(=O)CC(C)(c2ccccc2)C1=O` (centres undefined), the Potency result was “inactive”.

With `C[N+](C)(CCOc1ccccc1)Cc1cccs1`, the Potency result is “inactive”. With `O=C(O)c1ccccc1Nc1cc(Cl)ccc1C(=O)O`, the Potency result was “inactive”.
